Screening results: PubChem, National Center for Advancing Translational Sciences (NCATS)
A549 tox = counter-screen for Nrf2 inhibitors: cytotoxicity in A549 cells. Potency, µM (highest dose often 46 µM), usual class: inhibitors. hit rate 0.16% among 390,000. A549 ARE-Fluc cells, CellTiter-Fluor viability, 18-24 h. AID 504648
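A549 ARE-Fluc cells in 5% FBS OPTI-MEM, 5000 cells/well, rested 2 h then exposed to compounds in concentration-response for 18-24 h at 37 °C. Viability by CellTiter-Fluor fluorescence (Ex 405/Em 525) after 30 min; luciferase luminescence (BugLite, 15 min, RT) read afterwards.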
Nrf2 activator = activators of Nrf2 (ARE) signaling; AREc32 ARE-luciferase reporter (MCF7-derived line), luminescence, 24 h; Potency, µM (titrated, usually from 46.1 µM), most hits filed as activators; hit rate 0.31% among 410,000; AID 624171; note: nearly all actives have a fitted effect of over 65% in size
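Nrf2 activation is followed as ARE-luciferase induction in the AREc32 line after one day of compound treatment; luminescence is read with Steady-Glo.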
12-LOX inh = inhibitors of human 12S-lipoxygenase ALOX12 | Potency, µM (series often up to 108 µM), actives largely listed as inhibitors | hit rate 1.1% among 580,000 | purified 12hLO, xylenol orange hydroperoxide absorbance | P18054
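Hydroperoxide product was detected by ferrous iron/xylenol orange as the 573 to 405 nm absorbance ratio. Arachidonic acid at 40 uM (final) was turned over for 30 min at room temperature by 150 nM human 12hLO, pH 7.0 Hepes buffer, after 15 min compound preincubation.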
Nrf2 block = Nrf2 pathway inhibition. A549 ARE-Fluc reporter, luciferase luminescence, 18-24 h. Potency, µM (titrated, usually from 46 µM), usual class: inhibitors. AID 504444. hit rate 2.1% among 360,000; note: nearly all actives have a fitted effect of over 60% in size
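Quantitative HTS in A549 cells stably bearing an antioxidant response element-firefly luciferase construct. Inhibition of Nrf2-driven transcription was scored by luminescence after 18-24 h of compound exposure at 37 °C.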
ERG-DNA inh = inhibitors of human ERG Ets domain-DNA interaction | hit rate 0.028% among 370,000 | fluorescence polarization, His-ERG Ets domain / labelled DNA | Potency, µM (doses to about 76.9 µM), usual class: inhibitors | AID 624246; active = well fitted inhibition curve with a large enough effect in the polarisation, with a control signal flat; inconclusive = small, poorly fitted or top-dose-only effect, or effect the other way, or a change in a side signal; inactive = no such curve, though single readings can be large or run the other way; the % refers to the polarisation;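 note: polarization taken with two DNA probes labelled with fluorescein and Texas red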
Target sequence (P11308 whole entry, looked up, the tested form may be a part): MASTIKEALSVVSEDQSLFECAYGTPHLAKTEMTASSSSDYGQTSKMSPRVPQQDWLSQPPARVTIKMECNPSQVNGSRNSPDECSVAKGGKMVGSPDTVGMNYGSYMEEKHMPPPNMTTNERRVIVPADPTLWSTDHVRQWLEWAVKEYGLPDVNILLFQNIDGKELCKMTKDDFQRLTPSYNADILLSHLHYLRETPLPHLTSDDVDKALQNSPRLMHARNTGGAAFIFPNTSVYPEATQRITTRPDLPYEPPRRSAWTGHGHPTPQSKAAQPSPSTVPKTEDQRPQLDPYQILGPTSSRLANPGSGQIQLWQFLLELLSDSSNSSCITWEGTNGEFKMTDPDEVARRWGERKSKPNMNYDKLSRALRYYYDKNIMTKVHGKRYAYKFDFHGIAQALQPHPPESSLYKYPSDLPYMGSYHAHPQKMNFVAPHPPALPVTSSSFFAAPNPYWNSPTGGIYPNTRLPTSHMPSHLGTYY
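His-tagged ERG Ets domain (1 uM in the protein solution; 300mM KCl, 50mM Tris-HCl, 1mM EDTA, 1mM DTT, pH 7.5) received compound, then a probe mix of 5 nM fluorescein-DNA and 100nM Texas-615-DNA. Fluorescence polarization was read for both dyes.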
LDHA block = inhibitors of human lactate dehydrogenase A. purified LDHA, NADH/diaphorase-resazurin fluorescence; stronger effect = lower value. activity change, % (values are at about 110 or 230 µM). hit rate 0.15% among 480,000. P00338; in the data active = activity change below about -30%; inconclusive = mostly about -25% to -30%
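LDH5 2 nM; NADH 0.06 mM, pyruvate 0.2 mM; 200 mM Tris pH 7.4, EDTA, Tween-20; 5 min RT. Detection: diaphorase 0.133 mg/mL + resazurin 37 µM, fluorescence ex540/em590 at 0 and 20 min; normalized to enzyme-free and DMSO wells.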
Numbers stand for hits; . = inactive; ? = inconclusive; / = no result shown; [ ] = remark or other dose. Only some compounds are listed: those with a hit (about 2.7% of all), similar ones and a draw of the others. Unless noted, calls come from the whole dose curve; as a rule, active = well fitted curve in the direction sought with a large enough effect; inconclusive = small, poorly fitted or top-dose-only effect, or another doubt; inactive = no such curve, though single readings can be large; an effect the other way counts as inactive or inconclusive.

SMILES | A549 tox | Nrf2 activator | 12-LOX inh | Nrf2 block | ERG-DNA inh | LDHA block
N#C/C(=C/c1ccc(N2CCOCC2)o1)c1ccc(Br)cc1 | . | 11µM | 5.6µM | . | . | .
COc1ccc(NC(=O)c2cc3c(s2)CCC(C)C3)cc1S(=O)(=O)N1CCOCC1 (stereo not drawn) | . | .[9.22 µM] | . | 18.4µM | . | .
COC(=O)c1cc(-c2ccco2)nc2onc(-c3ccccc3)c12 | / | / | ? | / | / | .
Cc1c(N/N=C(\C#N)C(=O)c2ccc(Cl)cc2)c(=O)n(-c2ccccc2)n1C | ? | . | 8.9µM | ? | . | .
Cc1ccc(Cn2c(C3CCN(C(=O)c4cccc(F)c4)CC3)n[nH]c2=O)cc1 | / | / | 44.7µM | / | / | /
CC(OC(=O)c1ccc(C#N)cc1)C(=O)NC(C)C1CC2CCC1C2 (stereo not drawn) | / | / | ? | / | / | .
OC[C@@H]1CN(Cc2cccc3ccccc23)C[C@H](n2cnc3c(NCc4ccco4)ncnc32)O1 | / | . | 35µM | / | / | .
CC1(C)C2CCC1(C(=O)Nc1ccc(F)c(F)c1)C(=O)C2 (stereo not drawn) | / | / | . | / | / | .
Cc1ccc(C)c(NC(=S)NNC(=O)c2csc3c2CCC(C)C3)c1 (stereo not drawn) | ? | . | ? | 21µM | . | .
CCOC(=O)C1C(=O)C=C(c2cccs2)CC1c1ccc(CC)cc1 (stereo not drawn) | / | / | ? | / | / | .
Cc1nc(N2CCCCC2)c2c(C)c(C(=O)Nc3cccc(C(F)(F)F)c3)sc2n1 | . | . | . | 23µM | . | .
O=C(CSc1cccc2cccnc12)Nc1cc(C(=O)O)cc(C(=O)O)c1 | . | . | 25.1µM | . | . | .
CCc1ccc2[nH]c(=O)c(CN(CCN(C)C)C(=O)Nc3ccccc3OC)cc2c1 | . | . | . | . | . | .
Cn1c(SCC(=O)Nc2cccc(Br)c2)nnc1-c1cc2ccccc2o1 | . | . | . | ? | . | .
CC1=NN(c2nc(C)cc(C)n2)C(=O)C1Cc1ccc(Cl)cc1 (stereo not drawn) | / | / | . | / | / | -36.0
Cc1cc(C)c2sc(N(CCCN(C)C)C(=O)c3ccc(Br)s3)nc2c1 | ? | . | ? | 15µM | . | .
CCCCCCCCCc1conc1C(=O)/C=C/c1oc2c(c1C)CCC(C)C2 (stereo not drawn) | / | / | 40µM | / | / | .
COC(=O)C(C)Oc1ccc2c(-c3ccccc3)cc(=O)oc2c1 (stereo not drawn) | / | / | . | / | / | -32
O=C(Nc1ccc(F)cc1)C1CCc2nc(N3CCN(C(=O)C4CCC4)CC3)sc2C1 (stereo not drawn) | / | / | . | / | / | /
Cc1cccc(-c2cc(Nc3ccc(C(=O)N(C)Cc4ccccc4)cc3)ncn2)c1 | / | / | . | / | / | .
O=C(NCCc1csc(-c2ccc(C(F)(F)F)cc2)n1)c1cccs1 | . | . | . | 25.9µM | . | .
O=C(CSc1nc2ccccc2c(=O)n1-c1ccccc1)N1CCc2ccccc2C1 | . | . | ? | ? | . | .
Cc1ccccc1Cn1cc(NC(=O)c2noc3c2CC(C(C)(C)C)CC3)cn1 (stereo not drawn) | ? | . | . | ? | . | .
C#CCCCCCCCCC(=O)N1CCOCC1 | / | / | . | / | / | .
CCN(CC)c1ccc(NC(=O)CN2C(=O)CSc3ncccc32)c(C)c1 | . | . | . | 10.3µM | . | .
SMILES | A549 tox | Nrf2 activator | 12-LOX inh | Nrf2 block | ERG-DNA inh | LDHA block
COC(=O)[C@]1(C)CCC[C@@]2(C)C3CC[C@@]4(C)C[C@]3(CCC21)CC(=O)N4Cc1ccc(OC)cc1 (stereo partly drawn) | . | . | . | 14.6µM | . | .
COc1ccc(C(=O)/C=C/c2ccc(F)c(F)c2)cc1CSCC(=O)O | / | / | ? | / | / | .
O=S(Cc1cc(Oc2ccccc2)nc(-c2ccccc2)n1)c1ccccc1 (stereo not drawn) | . | . | . | 10µM | . | .
CCCOc1ccccc1C1NC(=O)NC(C)=C1C(=O)OCc1ccccc1 (stereo not drawn) | ? | . | . | 10µM | . | .
COc1ccc(NC(=O)CSc2nc(-c3ccccc3)[nH]c2-c2ccccc2)cc1OC | . | . | . | 16µM | . | .
CC(C)(C)C(=O)CN1C(=O)N(c2ccc(Cl)cc2)S(=O)(=O)c2ccccc21 | / | / | . | / | / | .
COc1ccc(/C=C(\C#N)c2nc3ccccc3[nH]2)cc1I | / | / | 6.3µM | / | / | .
CNC(=O)/C=C1\NC(C)(C)Cc2c1ccc1ccccc21 | . | . | ? | / | . | .
CC(=O)c1c(C)[nH]c(C(=O)OCC(=O)c2c(N)n(CC(C)C)c(=O)n(C)c2=O)c1C | . | . | . | 18µM | . | .
CCOC(=O)c1nnn(CC(=O)N2N=C(c3ccccc3)CC2c2ccccc2)c1C(=O)OCC (stereo not drawn) | . | . | . | . | . | .
